Values joined by “and” are separate entries in the source; they are usually repeats but may differ in a detail not shown here. Equal entries are not always repeated. Records with an inconclusive call do not appear. Active and inactive are the calls of the source. The call rests on the fitted dose curve; in most records, active means well fitted inhibition curve with a large enough effect; inconclusive means small, poorly fitted or top-dose-only effect; inactive means no such curve, though single readings can be large or run the other way.
Molecular target: Cruzipain (Trypanosoma cruzi) (UniProt P25779)
Assay: Confirmation qHTS Assay for Inhibitors of Cruzain; further: nearly all actives have a fitted effect of over 40% in size;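 on Activity change, negative = inhibition: plate controls were uninhibited enzyme control for no effect and buffer wells lacking enzyme for full effect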
Conditions: purified cruzain, Z-FR-AMC fluorescence, 0.01% Triton
Procedure, shortened: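 Reaction progress from the 60 s rise in AMC fluorescence (ex 360, em 450 nm) after adding 2 uM Z-FR-AMC. Before this, 1.5 nM cruzain sat 15 min at room temperature with compound in pH 5.5 acetate buffer with 5 mM DTT and 0.01% Triton X-100.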
Potency means the concentration at half of the fitted maximal effect.

Chain of Cruzipain (Trypanosoma cruzi) (P25779 123-467 limits assumed): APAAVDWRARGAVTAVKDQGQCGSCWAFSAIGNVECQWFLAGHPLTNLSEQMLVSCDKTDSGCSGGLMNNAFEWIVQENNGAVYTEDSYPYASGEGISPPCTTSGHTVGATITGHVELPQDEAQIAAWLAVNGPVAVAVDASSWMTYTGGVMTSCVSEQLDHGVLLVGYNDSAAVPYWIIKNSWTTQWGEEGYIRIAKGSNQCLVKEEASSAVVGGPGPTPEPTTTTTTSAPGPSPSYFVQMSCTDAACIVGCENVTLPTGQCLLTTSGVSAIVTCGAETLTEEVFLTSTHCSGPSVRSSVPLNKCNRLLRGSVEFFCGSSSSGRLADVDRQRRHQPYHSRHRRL

Potency, active:
O=C(CSc1nnc(-c2ccco2)c(-c2ccco2)n1)Nc1ccccc1 12.6 µM
O=C(NCCc1nc2ccccc2n1CCCOc1ccc2ccccc2c1)C1CCCCC1 1.12 µM
CC(C)NC(=O)COC(=O)CNC(=O)C1CCCCC1 14.1 µM
O=C(CNC(=O)c1ccccc1Cl)OC(C(=O)Nc1cc(C(F)(F)F)ccc1Cl)c1ccccc1 (stereo not drawn) 8.91 µM
N#Cc1nc(Nc2cccc(Br)c2)nc(NC2CCCC2)n1 0.1 µM
Cn1c(=O)c2c(-c3ccccc3)n(-n3cnnc3)cc2n(C)c1=O 22.4 µM
COc1cc2cc(CN(Cc3nnnn3Cc3ccco3)C3CCCCC3)c(=O)[nH]c2cc1OC 14.1 µM
C=CC(=O)c1ccc2ccccc2c1 25.1 µM
O=C1/C(=C/c2ccco2)CCc2ccccc21 2.51 µM
Cc1cc(C)cc(OCCCn2c(CCNC(=O)C3CCCCC3)nc3ccccc32)c1 0.891 µM
CCOC(=O)C(C(=O)OCC)N(C#N)c1nc(OC)nc(N(C)C)n1 15.8 µM
Cc1cccc(OCCn2c(CCNC(=O)C3CCCCC3)nc3ccccc32)c1 0.891 µM
N#Cc1nc(N2CCCC2)nc(N2CCCC2)n1 7.08 µM
O=C(NC1CCCC1)c1ccc2nc(-c3ccco3)c(-c3ccco3)nc2c1 8.91 µM
CCC(C(=O)NC1CCCCC1)n1c(SCc2ccccc2F)nc2ccncc21 (stereo not drawn) 4.47 µM
N#Cc1nc(Nc2ccccc2)nc(NC2CCCC2)n1 0.708 µM
CCc1ccc(OCCn2c(CCNC(=O)C3CCCCC3)nc3ccccc32)cc1 2.24 µM
N#Cc1nc(Nc2cccc(F)c2)nc(NC2CCCC2)n1 0.0794 µM
N#Cc1nc(N)nc(N(c2ccccc2)c2ccccc2)n1 3.55 µM and 3.16 µM
O=C(COc1ccc(F)cc1)NCCc1nc2ccccc2[nH]1 0.199 µM

Activity change, negative = inhibition, inactive:
O=C(NCc1ccc2c(c1)OCO2)c1ccc2c(c1)N(Cc1cccc(Cl)c1)C(=O)c1ccccc1S2 3.57%
O=C(NCc1nnc(C(=O)Nc2ccc(C(F)(F)F)cc2Cl)o1)c1ccccc1 -7.13%
O=C(CCN1C(=O)/C(=C/C=C/c2ccccc2)SC1=S)Nc1nccs1 1.52%
Cc1ccc2cc(CN(Cc3ccco3)Cc3nnnn3Cc3ccco3)c(=O)[nH]c2c1 -10.1%
Cc1oc(=O)c(NC(=O)c2ccccc2)cc1C(=O)c1ccccc1 -5.13%
CCC(C)NC(=O)c1ccc2nc(-c3cccs3)c(-c3cccs3)nc2c1 (stereo not drawn) -5.12%
CCOC(=O)N1CCC(=C2c3ccc(Cl)cc3CCc3cccnc32)CC1 -13.4%
O=C(Nc1ccc(O)c(-c2nc3ccccc3o2)c1)C1(c2ccc([N+](=O)[O-])cc2)CCCC1 -1.92%
CC(C)(C)C(=O)O/N=C1/C(=O)N(c2ccccc2)c2ccccc21 -24.3%
O=C(Cn1c2ccccc2c(=O)c2ccccc21)Nc1cccc(F)c1 -8.37%
c1ccc(CN(Cc2ccccc2)Cc2nnc(-c3cc4ccccc4[nH]3)s2)cc1 -2.53%
CN1CCN(c2ncc3ncc(=O)n(-c4ccccc4)c3n2)CC1 -20%
Cc1cc(NC(=O)Cc2cccs2)no1 -19.2%
CNC(=O)c1ccc2nc(-c3cccc(C)c3)c(-c3cccc(C)c3)nc2c1 -24.1%
Cc1ccc(NC(=O)c2ccc(-n3nncc3-c3ccccc3)cc2)cc1 2.57%
O=C(NCCCc1nc2ccccc2n1CCOc1ccccc1)C1CCCCC1 -11.7%
COc1ccc(-c2nn3c(-c4cc(-c5ccccc5)n[nH]4)nnc3s2)cc1OC -9.95%
CCC(c1nnnn1Cc1ccccc1)N(Cc1ccccc1)Cc1cc2cc(C)ccc2[nH]c1=O (stereo not drawn) -9.93%
